IP6K1 inhibitor = IP6K1 kinase inhibition; Q92551; IP6K1 kinase, ADP-Glo luminescence, 2 h; active compounds read low; activity change, % (series mostly up to about 58 µM); hit rate 0.81% among 140,000; in the data active means activity change below about -25%; further: on the % scale 0 is the no-effect control and ±100 the full control effect
Target sequence (Q92551 whole entry, looked up): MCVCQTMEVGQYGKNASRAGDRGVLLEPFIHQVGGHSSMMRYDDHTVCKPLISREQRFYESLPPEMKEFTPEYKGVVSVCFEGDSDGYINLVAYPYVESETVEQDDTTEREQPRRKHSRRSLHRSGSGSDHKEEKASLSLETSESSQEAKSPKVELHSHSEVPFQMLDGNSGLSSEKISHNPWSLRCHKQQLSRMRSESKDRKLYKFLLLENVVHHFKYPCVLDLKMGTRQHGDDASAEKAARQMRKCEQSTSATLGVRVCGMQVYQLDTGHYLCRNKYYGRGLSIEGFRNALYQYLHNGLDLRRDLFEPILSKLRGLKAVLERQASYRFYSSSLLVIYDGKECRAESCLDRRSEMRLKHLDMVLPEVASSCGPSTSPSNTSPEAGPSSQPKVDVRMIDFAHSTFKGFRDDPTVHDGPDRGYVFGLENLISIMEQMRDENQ
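ADP-Glo luminescence measures ADP made by human IP6K1 during a 2 h RT reaction with ATP/IP6 (mix at 1.3 mM/130 uM); top library doses 57.5 and 19.1 uM final.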
GPT2 inhibitor = blocks human glutamate pyruvate transaminase 2; Potency, µM (series often up to 57.7 µM), for the others: top-dose activity change, negative = inhibition, hits mostly inhibitors; Q8TD30; hit rate 0.25% among 100,000; Recombinant GPT2, coupled pyruvate oxidase/HRP Amplex Red fluorescence; further: potency means the concentration at half of the fitted maximal effect; on the % scale 0 is the no-effect control and ±100 the full control effect; nearly all actives have a fitted effect of over 60% in size
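GPT2 10ng/uL, a-KG 250uM, L-Ala 2mM, HEPES pH7.5 + 0.0001% Tween; 30 min RT. Then Amplex mix (PO/HRP/ThPP), 30 min RT dark, fluorescence. AOA 50uM used as positive control.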
SNCA viab count = reduces viability of HEK-293 SNCA reporter cells; HEK-293-SNCA-luc viability, GF-AFC fluorescence, 24 h; Potency, µM (titrated, usually from 57.1 µM), inactives show top-dose activity change, negative = cytotoxicity, actives largely listed as cytotoxic; hit rate 0.12% among 150,000; AID 1671193;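 further: potency means the concentration at half of the fitted maximal effect; 0% = DMSO-treated cells and -100% = medium-only wells without cells; nearly all actives have a fitted effect of over 30% in size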
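Cytotoxicity counterscreen: after 24 h compound treatment of genome-edited SNCA-luciferase HEK-293 cells, live-cell protease substrate GF-AFC read by fluorescence after 30 min; activity scaled between DMSO (0%) and medium-only (-100%), curves Hill-fitted.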
SNCA expr inh = inhibitors of alpha-synuclein (SNCA) gene expression. AID 1671194. HEK-293 SNCA-luciferase knock-in, luminescence, 24 h. Potency, µM (titrated, usually from 57.2 µM), inactives show top-dose activity change, negative = inhibition, most hits filed as inhibitors. hit rate 0.17% among 140,000;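 further: potency means the concentration at half of the fitted maximal effect; plate controls were DMSO cells for no effect and cell-free wells for full effect; nearly all actives have a fitted effect of over 45% in size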
IP6K1 inh cnf = confirmation of human IP6K1 inhibitors. shares compounds with IP6K1 inhibitor. recombinant IP6K1 kinase, ADP-Glo luminescence, 2 h. Potency, µM (highest dose often 49 µM), inactives show at the top dose activity change, negative = inhibition, hits mostly inhibitors. hit rate 13% among 1,200. AID 1645852; further: potency means the concentration at half of the fitted maximal effect; on the % scale 0 is the no-effect control and ±100 the full control effect; nearly all actives have a fitted effect of over 65% in size
GPT2 inh cnf = human alanine aminotransferase 2 inhibition, confirmatory | shares compounds with GPT2 inhibitor | GPT2 enzyme, coupled Amplex Red pyruvate fluorescence | Potency, µM, hits mostly inhibitors | hit rate 90% among 95 | AID 1671187
Active calls of the source: *; i = inactive; ? = inconclusive; nt = no result shown; ! = a repeat was not active; [ ] = another dose, or the depositor's remark. Only some compounds are listed: those with a hit (about 1.1% of all), similar ones and a draw of the others. Unless noted, the call rests on the fitted dose curve; in most records, active means well fitted curve in the direction sought with a large enough effect; inconclusive means small, poorly fitted or top-dose-only effect, or another doubt; inactive means no such curve, though single readings can be large; an effect the other way counts as inactive or inconclusive.

SMILES	IP6K1 inhibitor	GPT2 inhibitor	SNCA viab count	SNCA expr inh	GPT2 inh cnf	others
CN(c1ccccc1)c1cc(=O)c2ccnc(-c3cccnc3)c2o1	-22.1	1.1%[88.5 µM]	-3.2%[87.6 µM]	?	nt
COc1ccccc1CN1CCNc2cnc(Nc3ccccc3)cc2C1	-18.9	?	-19.1%[87.6 µM]	-18.5%[87.6 µM]	4.44*
c1ccc(CN2CCNc3cc(Nc4ccc(N5CCOCC5)cc4)ncc3C2)cc1	-0.1	?	?	9.3%[87.6 µM]	4.44*
COCCNC(=O)c1cc(N2CCOCC2)cc2c1OCCN2C	nt	nt	nt	nt	1.57*
COc1cccc(CN2CCNc3cnc(Nc4ccccc4)cc3C2)c1	-5.7	?	-2.9%[87.6 µM]	-16.0%[87.6 µM]	4.98*
COCCN1Cc2[nH]nc(-c3cccc(NC(C)=O)c3)c2CC1=O	27.2	-5.0%[88.5 µM]	-1.4%[87.6 µM]	39.1%[87.6 µM]	nt
O=C(CC[C@@H]1CNC(=O)[C@@H]2C[C@H](NC(=O)Nc3ccccc3)CN12)NCc1ccccc1	-0.3	?	8.7%	-2.8%	nt
COc1ccc(-c2cc3nc(N)cc(=O)n3[nH]2)cc1	-48.2*	nt	-4.0%	83.9%	nt	IP6K1 inh cnf=?
O=C(CCC[C@H]1NC[C@@H]2C[C@H]1CN(Cc1ccccc1)C2)Nc1ccc(N2CCOCC2)cc1	-22.3	7.08µM*	-6.4%	8.8%	4.85*
Cc1ccc(CN2C(=O)COC[C@H]2C(=O)N2CCN(c3ccccc3F)CC2)cc1	-1.5	2.3%	3.0%	-3.8%	nt
CCN1C(=O)CCN(C(=O)Cc2cccc(OC)c2)CC12CCOCC2	-9.3	i	1.2%	2.4%	nt
COc1cccc(CNC(=O)C2CCN(C(=O)c3ccc(-c4cccc(OC)c4)cc3)CC2)c1	6.7	?	5.2%[12.5 µM]	-5.8%	nt
c1ccc2c(CCNc3ccc(Nc4ccncc4)cc3)c[nH]c2c1	23.3	14.1µM*!	-12.0%	?	4.85*
COc1ccc(OC)c(CN2CCNc3cnc(Nc4cccnc4)cc3C2)c1	12.9	?	6.5%[87.6 µM]	-25.7%[87.6 µM]	5.59*
Cn1cc(CN2CCNc3cnc(Nc4ccccc4)cc3C2)cn1	nt	nt	nt	nt	2.8*
COCC(=O)n1nc(-c2ccco2)nc1NCc1ccccc1Cl	-3.4	nt	2.2%	162.0%	nt
COc1cc(F)ccc1-c1ccnc2ncnn12	5.1	i	6.0%	3.7%	nt
O=C(O)C=Cc1ccc(O)c(O)c1	nt	4.32µM*	-2.3%	-3.9%	3.43*
Cc1ccc(NC(=O)CCNc2c(C)nc3cnccn23)c(F)c1	14.6	?	13.2%	-12.4%	6.85*
CCn1c2c(c(=O)n3ncc(C(=O)Nc4cc(Cl)ccc4OC)c13)CN(Cc1ccc(OC)cc1)CC2	-13.9	nt	-7.9%	?	nt
Cc1nc(CC(=O)N2CC[C@@H](NC(=O)c3cnccn3)[C@H](O)C2)cs1	-3.6	i	1.6%	2.4%	nt
O=C(c1cocn1)N1C[C@@H](COc2ccncc2)[C@H](c2ccccn2)C1	12.6	-7.1%	7.0%	0.7%	nt
Cc1ccc([S+](=O)([O-])N2CCN(Cc3ccccc3-c3cccnc3)CC2)cc1	0.8	-0.9%	2.0%[12.5 µM]	?	nt
COc1cccc(-c2nn(-c3ccccc3)c(OC(C)=O)c2-c2ccc(NC(=O)c3ccco3)cc2)c1	-5.9	?	0.2%	-12.3%	7.69*
N#Cc1ccc2[nH]c(O)c(-c3ccc(CN4CCOCC4)cn3)c2c1	5.9	?	-14.0%	nt	nt
SMILES	IP6K1 inhibitor	GPT2 inhibitor	SNCA viab count	SNCA expr inh	GPT2 inh cnf	others
COc1cncc(-c2cc(C(=O)NCc3cccnc3)c3c(c2)N(C)CCO3)c1	-28.0*	?	-11.6%[87.6 µM]	?	nt	IP6K1 inh cnf=?
OC[C@H]1O[C@@H](Oc2cc(O)cc(/C=C/c3ccc(O)cc3)c2)[C@H](O)[C@@H](O)[C@@H]1O	19.4	?	-16.1%	nt	nt
CC(C)(C)CNC1(Cc2cc(CCO)on2)COC1	-6.0	0.7%[88.5 µM]	5.7%[87.6 µM]	-8.5%[87.6 µM]	nt
COc1cc(-c2nc3c([nH]2)CCCNC3=O)ccc1O	15.4	?	-9.0%	-21.2%	6.11*
COc1ccc(N2CC3(C2)CN(c2ccccc2)C(=O)O3)cc1OC	8.8	?	-1.3%[87.6 µM]	2.0%[87.6 µM]	?
CN1CCCN(Cc2ccc3c(c2)OCO3)c2ccccc21	21.6	?	-17.3%	25.0%	3.06*
CC(C)[C@]1(O)CN(C(=O)Cn2[nH]c3ccccc3c2=O)C[C@H]1C	-2.4	?	-0.6%	-0.4%	4.32*
O=C1COc2ccc(-c3ccncc3)nc2CN1Cc1ccc(C(F)(F)F)cc1	-8.7	-9.5%[88.5 µM]	0.1%[87.6 µM]	?	nt
C[S+](=O)([O-])c1cccc(-c2cnc3[nH]cc(CC(N)=O)c3c2)c1	-22.3	-4.7%[88.5 µM]	-4.7%[87.6 µM]	1.4%[87.6 µM]	nt
COc1ccc(-c2c(C(=O)NCc3ccccn3)nc3sccn23)cc1	-30.2*	1.9%	-5.8%	-4.2%	nt	IP6K1 inh cnf=0.8%
COc1ccc(CNC(=O)N2CCOc3ccc(N(C)C)cc3C2)cc1	0.0	1.78µM*	-14.2%	12.8%	0.863*
Cn1c(=O)nc2n(-c3ccc(Cl)c(Cl)c3)c3cc(Cl)ccc3cc-2c1=O	8.0	nt	-7.9%	?	nt
CN(C)c1cccc(C(=O)N2CCNc3cnc(Nc4ccc(N5CCOCC5)cc4)nc3C2)c1	-1.8	2µM*	3.3%	4.8%	1.93*
Cn1nccc1OCc1cn2c(=O)n(C)cc(-c3ccc(F)cc3)c2n1	nt	nt	nt	nt	6.27*
Cc1noc([C@@H](C)NS(=O)(=O)c2ccc(Cl)cc2)c1C(=O)O	10.4	?	2.2%[87.6 µM]	11.5%[87.6 µM]	nt
Nc1cccc(-c2ccc(N3CCOCC3)nn2)c1	-30.2*	i	5.9%	?	nt	IP6K1 inh cnf=?
COc1cc2nc(-c3cc(F)ccc3O)nc(N[C@@H]3CNC[C@H]3C(C)(C)O)c2cc1OC	-62.1*	i	?	nt	nt	IP6K1 inh cnf=3.26µM*
CN1CCC(Nc2ncc3ncnc(Nc4ccc(F)c(Cl)c4)c3n2)CC1	19.3	i	8.1%[23.9 µM]	-46.0%[25.6 µM]	nt
CN1CCc2cc(O)c(O)cc2C(c2ccccc2)C1 (stereo unspecified)	nt	?	-6.8%	-12.7%	nt
CCOc1cc(N2CCC(O)CC2)ccc1Nc1ncc2c(n1)N(C)c1ccccc1C(=O)N2C	nt	12.2µM*	1.2%	103.5%	3.06*
O=C(c1cnccn1)N1CCC2(CC1)CCC(O)(CN1CCc3ccccc31)CC2	-7.4	?	-7.9%	-24.6%	1.09*
COc1ccccc1-c1ccc(CN2CCCC(c3nc4ccc(F)cc4c(=O)[nH]3)C2)cc1 (stereo unspecified)	7.1	-7.2%	1.6%	-15.6%	nt
O=C(NC1CCN(c2ccnc3ccnn23)CC1)c1cccc(Cl)c1	23.8	i	-12.4%[87.6 µM]	?	nt
c1cncc(-c2ccnc(NCCCN3CCCc4ccccc43)n2)c1	2.5	?	5.7%	-8.9%	2.17*
COCC(=O)N1CCC(N2C(=O)c3c(c(C)nn3-c3ccccc3)C2C2CC2)C1 (stereo unspecified)	-2.6	nt	nt	nt	nt
O=C1C(Cl)=C(NCCN2CCOCC2)C(=O)c2ncccc21	nt	1.37µM*	?	-27.9%	1.53*
Cc1ncsc1CN1CCCCC1c1nc(CCOCC2CC2)no1 (stereo unspecified)	41.9	i	1.5%	-32.8%	nt
